# Measurements from PubChem BioAssay AID720490 (Broad Institute, 2013).
# Results with a measured potency or affinity are listed apart. Activity calls are given as the source filed them.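 The calls were made as follows: active = compound whose fitted half-maximal concentration for signal loss stays within twice its top tested dose in every run; inconclusive = runs not all active and not all inactive; inactive = every run inactive.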
# Test: Shn3 3'UTR reporter signal decrease – cell-based, Clone20 osteoblasts, firefly luciferase, cherry-pick, set 2, Schnurri-3 inhibitor project, dose response (AID 720490)
# Settings: Clone20 osteoblast Shn3 3'UTR firefly luciferase, 24 h; series mostly up to 35 µM
row,SMILES,outcome
1,CCOC(=O)c1cn(CC(=O)Nc2cccc(Cl)c2C)nn1,inactive
2,CCN(CC)Cc1c(O)ccc2c1O/C(=C\C=C\c1ccccc1)C2=O,inactive
3,CCOC(=O)Cn1c(S(=O)(=O)Cc2ccccc2Cl)nc(-c2ccccc2)c1-c1ccccc1,inactive
4,O=C1S/C(=C\c2ccc(N3CCOCC3)o2)C(=O)N1Cc1c(F)cccc1Cl,inactive
